Our source for the outcome and AC50 values is PubChem BioAssay (EPA / NIEHS).

In general, AC50 refers to the concentration at which the activity in the assay is half-maximal.

Test [1] can be described thus: BSK_3C_TissueFactor: BioMAP Diversity Plus: 3C Assay for Tissue Factor Biomarker Activity (AID 2282997). The note with it: BioMAP 3C HUVEC, tissue factor biomarker readout; actives raise or lower the signal. The method in brief:
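Dosing of human umbilical vein endothelial cells preceded a 24 h incubation. Tissue Factor was then read by ELISA, with increases and decreases both scored relative to DMSO controls.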

Test [2] in a line: BSK_3C_VCAM1: BioMAP Diversity Plus: 3C Assay for Vascular cell adhesion molecule 1 (VCAM1) Biomarker Activity (AID 2282999). To be noted: BioMAP 3C HUVEC, VCAM1 ELISA, cytokine-stimulated; actives raise or lower the signal. The method in brief:
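Human umbilical vein endothelial cells were dosed with compound for 24 h, after which cell-surface VCAM-1 was quantified by ELISA. Bidirectional curve fitting used DMSO as negative control and activity baseline.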
In general terms: In an ELISA, binding on a coated surface is turned into a signal by an enzyme label.

Read-out in test [3]: Monokine induced gamma interferon (MIG), CXCL9 (gene 4283)
The experiment in a line: BSK_3C_MIG: BioMAP Diversity Plus: 3C Assay for Monokine induced gamma interferon (MIG) Biomarker Activity (AID 2283021).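 On AC50: MIG protein level measured by immunoassay in the treated endothelial cultures.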 The note with it: primary human endothelial cells (HUVEC); actives raise or lower the signal. In a few lines:
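Primary human umbilical vein endothelial cells in the 3C system were exposed to chemical for 24 h, after which MIG was quantified by ELISA. Activity was fitted bidirectionally against DMSO as negative control and baseline.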

Read-out in test [4]: Monokine induced gamma interferon (MIG), CXCL9 (gene 4283)
The experiment in a line: BSK_BE3C_MIG: BioMAP Diversity Plus: BE3C Assay for Monokine induced gamma interferon (MIG) Biomarker Activity (AID 2283035).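 Further: MIG protein measured by ELISA in BE3C cultures after 24 h of dosing.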 To be noted: primary human bronchial epithelial cells; actives raise or lower the signal. The method in brief:
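ELISA read-out of MIG in human lung bronchial epithelial primary cultures, 24 h post-dosing. Bidirectional curve fit vs DMSO baseline.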

Read-out in test [5]: Transforming growth factor beta 1 (TGFb1), TGFB1 (gene 7040)
The experiment in a line: BSK_BE3C_TGFb1: BioMAP Diversity Plus: BE3C Assay for Transforming growth factor beta 1 (TGFb1) Biomarker Activity (AID 2283036). To be noted: primary human bronchial epithelial cells; actives raise or lower the signal. The method in brief:
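Human primary bronchial epithelial cells (BE3C system) were dosed with chemical and TGF-b1 levels measured by ELISA at 24 h. Activity was fitted bidirectionally relative to DMSO negative control as baseline.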

Read-out in test [6]: Plasminogen activator inhibitor-1 (PAI1), SERPINE1 (gene 5054)
The experiment in a line: BSK_BE3C_PAI1: BioMAP Diversity Plus: BE3C Assay for Plasminogen activator inhibitor-1 (PAI1) Biomarker Activity (AID 2283037). The note with it: primary human bronchial epithelial cells; actives raise or lower the signal. The method in brief: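 Human primary bronchial epithelial cells were exposed to chemical for 24 h, then PAI-1 was quantified by ELISA. Activity was fitted bidirectionally relative to the DMSO negative control baseline.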

Read-out in test [7]: urokinase plasminogen activator (uPA), PLAU (gene 5328)
The experiment in a line: BSK_BE3C_uPA: BioMAP Diversity Plus: BE3C Assay for urokinase plasminogen activator (uPA) Biomarker Activity (AID 2283038).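 Further: uPA protein level quantified by ELISA in cell cultures; uPA read one day after compound addition.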 The note with it: primary human bronchial epithelial cells; actives raise or lower the signal. The method in brief:
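ELISA for uPA on human primary bronchial epithelial cultures 24 h post-treatment, gain or loss against DMSO. Parallel SRB staining (0.1% after 10% TCA fixation, 560 nm) assessed overt cytotoxicity.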

Read-out in test [8]: Tissue plasminogen activator (tPA), PLAT (gene 5327)
The experiment in a line: BSK_BE3C_tPA: BioMAP Diversity Plus: BE3C Assay for Tissue plasminogen activator (tPA) Biomarker Activity (AID 2283041).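 On outcome: tPA level quantified by ELISA one day after compound addition.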 To be noted: primary human bronchial epithelial cells; actives raise or lower the signal. In a few lines:
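Human primary bronchial epithelial cells were dosed with chemical and tPA biomarker levels measured by ELISA 24 hours later. Activity was fitted bidirectionally against DMSO as negative control and baseline.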

Read-out in test [9]: serum amyloid A (SAA), SAA1 (gene 6288)
The experiment in a line: BSK_CASM3C_SAA: BioMAP Diversity Plus: CASM3C Assay for serum amyloid A (SAA) Biomarker Activity (AID 2283049).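 Further: SAA protein level quantified by ELISA.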 The note with it: primary human coronary artery smooth muscle cells; actives raise or lower the signal.

Read-out in test [10]: Vascular cell adhesion molecule 1 (VCAM1), VCAM1 (gene 7412)
The experiment in a line: BSK_CASM3C_VCAM1: BioMAP Diversity Plus: CASM3C Assay for Vascular cell adhesion molecule 1 (VCAM1) Biomarker Activity (AID 2283055).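 Further: VCAM-1 protein level quantified by ELISA on the cells.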 The note with it: primary human coronary artery smooth muscle cells; actives raise or lower the signal.

Read-out in test [11]: Collagen III, COL3A1 (gene 1281)
The experiment in a line: BSK_hDFCGF_CollagenIII: BioMAP Diversity Plus: hDFCGF Assay for Collagen III Biomarker Activity (AID 2283056). The note with it: primary human foreskin fibroblasts; actives raise or lower the signal. In a few lines:
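ELISA readout of Collagen III in human dermal (foreskin) fibroblasts, taken 24 h post-treatment. Gain or loss relative to DMSO vehicle fitted in both directions.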

Read-out in test [12]: Macrophage colony-stimulating factor (MCSF), CSF1 (gene 1435)
The experiment in a line: BSK_hDFCGF_MCSF: BioMAP Diversity Plus: hDFCGF Assay for Macrophage colony-stimulating factor (MCSF) Biomarker Activity (AID 2283060). To be noted: primary human foreskin fibroblasts; actives raise or lower the signal. The method in brief: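 M-CSF levels read by ELISA at 24 h post-dosing in human skin fibroblasts. Parallel cultures stained with SRB assessed cytotoxicity at the same time point; response fitted in both directions against the DMSO baseline.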

Read-out in test [13]: Interleukin-1 alpha (IL1a), IL1A (gene 3552)
The experiment in a line: BSK_KF3CT_IL1a: BioMAP Diversity Plus: KF3CT Assay for Interleukin-1 alpha (IL1a) Biomarker Activity (AID 2283070). To be noted: primary human keratinocytes with fibroblasts; actives raise or lower the signal. In a few lines: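 Human keratinocyte plus foreskin fibroblast primary co-culture, sampled 24 h after chemical dosing. IL-1a measured by ELISA; responses fitted bidirectionally against DMSO baseline (negative control), so gain or loss of signal both count.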

Read-out in test [14]: TIMP metallopeptidase inhibitor 2 (TIMP2), TIMP2 (gene 7077)
The experiment in a line: BSK_KF3CT_TIMP2: BioMAP Diversity Plus: KF3CT Assay for TIMP metallopeptidase inhibitor 2 (TIMP2) Biomarker Activity (AID 2283071). The note with it: primary human keratinocytes with fibroblasts; actives raise or lower the signal. In a few lines: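 Human primary keratinocyte/foreskin fibroblast co-culture dosed with chemical and sampled at 24 h. TIMP-2 levels quantified by ELISA; bidirectional fitting against DMSO negative control as baseline.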

Read-out in test [15]: Matrix Metallopeptidase 9 (MMP9), MMP9 (gene 4318)
The experiment in a line: BSK_KF3CT_MMP9: BioMAP Diversity Plus: KF3CT Assay for Matrix Metallopeptidase 9 (MMP9) Biomarker Activity (AID 2283074).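 On AC50: MMP9 protein level quantified by ELISA in the co-culture.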 To be noted: primary human keratinocytes with fibroblasts; actives raise or lower the signal. In a few lines: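 Keratinocyte plus foreskin fibroblast human primary skin co-culture was dosed with chemical and MMP-9 was quantified by ELISA 24 h later. Bidirectional curve fitting used DMSO as negative control and activity baseline.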

Read-out in test [16]: Tumor necrosis factor (Homo sapiens) (UniProt P01375)
The experiment in a line: BSK_LPS_TNFa: BioMAP Diversity Plus: LPS Assay for Tumour Necrosis Factor alpha (TNFa) Biomarker Activity (AID 2283085).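 On AC50: TNFa protein level quantified by ELISA in the co-culture.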 To be noted: primary human HUVEC with PBMC; actives raise or lower the signal. In a few lines: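 Human umbilical vein endothelial cells co-cultured with PBMC were exposed to test chemical and TNFa measured by ELISA 24 h after dosing. Bidirectional curve fitting was done relative to DMSO as negative control and baseline.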

Read-out in a further test: CD38, CD38 (gene 952)
The experiment in a line: BSK_SAg_CD38: BioMAP Diversity Plus: SAg Assay for CD38 Biomarker Activity (AID 2283087). The note with it: primary human HUVEC with PBMC; actives raise or lower the signal. In a few lines: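 Fluorescence ELISA of cell-surface CD38 served as the read-out, with either increase or decrease fitted against DMSO controls. Cells were a human umbilical vein endothelium plus PBMC co-culture under SEB/TSST-1 stimulation, measured 24 h after dosing.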

Read-out in the next test: CD69, CD69 (gene 969)
The experiment in a line: BSK_SAg_CD69: BioMAP Diversity Plus: SAg Assay for CD69 Biomarker Activity (AID 2283089).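 On AC50: cell surface CD69 protein quantified by ELISA with fluorescence detection.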 To be noted: primary human HUVEC with PBMC; actives raise or lower the signal. The method in brief: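 Values derive from bidirectional fitting relative to DMSO vehicle. Cells: umbilical vein endothelium plus peripheral blood mononuclear cells, treated 24 h before fluorescent ELISA for CD69.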

Read-out in test [17]: E-selectin (Homo sapiens) (UniProt P16581)
The experiment in a line: BSK_SAg_Eselectin: BioMAP Diversity Plus: SAg Assay for Eselectin Biomarker Activity (AID 2283091). The note with it: primary human HUVEC with PBMC; actives raise or lower the signal. In a few lines: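 Cell-surface E-selectin is read by ELISA at 24 h in the SAg co-culture of HUVEC and PBMC. Curves are fitted in both directions relative to DMSO. Parallel SRB total-protein staining tracks overt toxicity.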

The nature of test [18]: BSK_SAg_PBMCCytotoxicity: PBMC Cytotoxicity Assessment in the BioMAP Diversity Plus: SAg Assay (AID 2283093).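 Further: PBMC viability measured as Alamar Blue reduction fluorescence at 546/580 nm; fitted both ways against DMSO so a hit may be loss or gain of signal.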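 On AC50: PBMC superantigen activated with SEB plus TSST-1 one hour after compound addition.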 To be noted: primary human HUVEC with PBMC. In a few lines:
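Human umbilical vein endothelial cells co-cultured with PBMC; PBMC (75,000/well) pre-treated with compound 1 h, then activated with SEB and TSST-1 (20 ng/mL final each) for 90 h. Alamar Blue added 6 h, fluorescence 546/580 nm; bidirectional fit versus DMSO.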

Activity calls are given as the source filed them. How the source made its calls: active means hit-call score of the fitted dose curve at least 0.9, where 1 is the maximum; inactive means score below 0.9.

Chain of Tumor necrosis factor (Homo sapiens) (P01375 whole entry, looked up): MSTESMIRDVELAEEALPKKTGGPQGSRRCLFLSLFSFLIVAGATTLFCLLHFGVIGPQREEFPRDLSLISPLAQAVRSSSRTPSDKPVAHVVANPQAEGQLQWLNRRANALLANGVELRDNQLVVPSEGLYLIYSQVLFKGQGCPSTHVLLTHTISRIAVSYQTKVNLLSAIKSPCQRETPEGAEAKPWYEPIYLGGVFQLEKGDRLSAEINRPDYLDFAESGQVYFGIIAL
Chain of E-selectin (Homo sapiens) (P16581 whole entry, looked up): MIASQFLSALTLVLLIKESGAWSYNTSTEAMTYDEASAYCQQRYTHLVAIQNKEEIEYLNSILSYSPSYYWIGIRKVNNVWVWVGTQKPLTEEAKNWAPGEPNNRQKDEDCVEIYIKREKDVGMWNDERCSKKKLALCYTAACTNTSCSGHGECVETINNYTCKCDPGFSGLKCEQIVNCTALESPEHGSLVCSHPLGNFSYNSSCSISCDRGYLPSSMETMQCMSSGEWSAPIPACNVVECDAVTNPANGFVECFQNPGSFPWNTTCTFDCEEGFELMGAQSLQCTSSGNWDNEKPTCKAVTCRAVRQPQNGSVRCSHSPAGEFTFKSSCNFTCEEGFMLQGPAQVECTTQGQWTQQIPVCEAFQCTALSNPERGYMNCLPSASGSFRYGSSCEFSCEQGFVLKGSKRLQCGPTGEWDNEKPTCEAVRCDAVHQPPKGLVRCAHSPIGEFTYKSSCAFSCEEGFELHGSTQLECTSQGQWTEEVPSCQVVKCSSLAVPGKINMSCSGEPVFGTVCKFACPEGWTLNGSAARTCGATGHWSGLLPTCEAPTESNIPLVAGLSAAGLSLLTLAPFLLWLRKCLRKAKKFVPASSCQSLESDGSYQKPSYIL

In the case of `Clc1ccc(-c2ccccc2)cc1`, the result in test [1], in test [2], in test [3], in [4], in test [5] and in test [6] was inactive. Also, the outcome in test [7], in test [8], in test [9], in test [10], in test [11] and in [12] was inactive. Moreover, the outcome in test [13] is “inactive”; in [14] it was “inactive”; in test [15], “inactive”; in [16] it was “inactive”; in the test with CD38, CD38 (gene 952) it was “inactive”; in the test with CD69, CD69 (gene 969), “inactive”. The outcome in [17] and in test [18] was inactive.

With `COC(C)(C)CCC[C@H](C)C/C=C/C(C)=C/C(=O)OC(C)C`, the concentration at half-maximal activity (AC50) was 20 µM (active) in [1]; 28.8 µM (active) in test [2]; 39.2 µM (active) in test [3]; 9.71 µM (active) in [8]; 20 µM (active) in test [10]; 16.6 µM (active) in [11]. Further, the half-maximal activity concentration (AC50) in [12] is 22.7 µM (active); in [13], 24.1 µM (active); in [14] it was 9.64 µM (active); in test [15], 29 µM (active); in [16] it was 32.7 µM (active); with CD38, CD38 (gene 952) it was 30.4 µM (active). For the same compound, the AC50 with CD69, CD69 (gene 969) was 18 µM (active); in [17], 20 µM (active); in test [18], 29.7 µM (active). For the same compound, the outcome in test [4], in test [5], in test [6], in test [7] and in test [9] was inactive.

In the case of `CC(C)(C)C(=O)CCl`, the AC50 is 20 µM (active) in test [1]; 20 µM (active) in test [2]; 11.7 µM (active) in [10]; 27 µM (active) with CD38, CD38 (gene 952); 8.75 µM (active) with CD69, CD69 (gene 969); 20 µM (active) in test [17]. Moreover, in test [18], the AC50 is 9.22 µM (active). Further, the result in [3], in [4], in test [5], in [6], in [7] and in [8] was inactive. Further, the result in test [9], in test [11], in test [12], in test [13], in [14] and in test [15] was inactive. Further, in [16], the result was inactive.
